Records with an inconclusive call do not appear. The source made the active and inactive calls. Unless noted, calls come from the whole dose curve; as a rule, active = well fitted curve in the direction sought with a large enough effect; inconclusive = small, poorly fitted or top-dose-only effect, or another doubt; inactive = no such curve, though single readings can be large; an effect the other way counts as inactive or inconclusive.

The nature of assay [1]: S16 Schwann cell PMP22 intronic element firefly luciferase assay (AID 624032). Note: nearly all actives have a fitted effect of over 30% in size. Note: potency is the fitted concentration of half-maximal effect. In a few lines: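 Luciferase reporter of PMP22 intronic-element expression in stably transfected S16 rat Schwann cells, read by ONE-Glo luminescence after 24 h compound exposure at 37 C. Activity scaled between DMSO (0%) and positive-control PTC124; concentration-effect curves quality-classified.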

The next assay deals with 7G8. Nature of the assay: qHTS profiling for inhibitors of Plasmodium falciparum proliferation (AID 504749). Note: nearly all actives have a fitted effect of over 60% in size. Note: potency is the fitted concentration of half-maximal effect. The note with it: P. falciparum in erythrocytes, SYBR Green DNA, 72 h; series mostly up to 12.8 µM. The method, boiled down:
(§1)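 In a 72 h erythrocytic culture (37 C, humidified, 5% CO2) at 2.5% hematocrit and 0.3% starting parasitemia, compounds were tested; SYBR Green I in detergent lysis buffer stained parasite DNA overnight.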

The test system of a further assay is C2A. Described as above. The settings on record: P. falciparum in erythrocytes, SYBR Green DNA, 72 h; series mostly up to 28.7 µM. The method, boiled down:
as §1

Another assay concerns CP237. Described as above. The settings on record: P. falciparum in erythrocytes, SYBR Green DNA, 72 h; series mostly up to 28.7 µM. The method, boiled down:
as §1

The next assay has as its system CP262. The description is as above. The settings on record: P. falciparum in erythrocytes, SYBR Green DNA, 72 h; series mostly up to 28.7 µM. In a few lines: as §1
The test system of the next assay is CP266. The assay is described as above. The note with it: P. falciparum in erythrocytes, SYBR Green DNA, 72 h; series mostly up to 12.8 µM. In a few lines:
as §1

The subject of another assay is CP286. The assay is described as above. The note with it: P. falciparum in erythrocytes, SYBR Green DNA, 72 h; series mostly up to 28.7 µM. The method, boiled down: as §1
For the next assay, the system named is CP315. The description is as above. The note with it: P. falciparum in erythrocytes, SYBR Green DNA, 72 h; series mostly up to 28.7 µM. In a few lines:
as §1

For the next assay, the system named is DIV14. The assay is described as above. The settings on record: P. falciparum in erythrocytes, SYBR Green DNA, 72 h; series mostly up to 28.7 µM. In a few lines: as §1
A further assay relates to DIV17. Described as above. The settings on record: P. falciparum in erythrocytes, SYBR Green DNA, 72 h; series mostly up to 28.7 µM. The method, boiled down: as §1
In the next assay the test system is Dd2. The description is as above. The settings on record: P. falciparum in erythrocytes, SYBR Green DNA, 72 h; series mostly up to 28.7 µM. In a few lines: as §1
Assay [2] in a line: Stat Signaling Pathway (AID 446; active = well fitted curve in either direction with a large enough effect, not every such curve was filed as active;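 note: ME-180 cervical cancer cells given 40 pM IL-6 alongside compound; SIE-controlled beta-lactamase reporter measured as 460/530 nm FRET emission ratio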). In a few lines:
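FRET read-out (405 nm excitation, 460/530 nm emission) of a beta-lactamase reporter under a STAT-inducible element in ME-180 cervical carcinoma cells. Cells with compound receive 40 pM IL-6 for 5 h. Values are normalised to AC90 stimulation and AC90 JAK-inhibitor controls.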

For assay [3], the target named is 3',5'-cyclic-AMP phosphodiesterase 4B (Homo sapiens) (UniProt Q07343). The experiment in a line: qHTS Assay for Inhibitors of PDE-IV (AID 607; active = well fitted activation curve with a large enough effect in the main read-out, with a control signal flat, not every such curve was filed as active). The method, boiled down:
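Cell-based read-out of cAMP via a modified cyclic nucleotide-gated channel and membrane potential dye (535/590 nm) in HEK293 cells expressing PDE4 endogenously. Compounds tested up to 22.9 uM final; 100 uM RO 20-1724 reference.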

The next assay concerns CP185. Nature of the assay: qHTS profiling for inhibitors of Plasmodium falciparum proliferation (AID 504749). Note: nearly all actives have a fitted effect of over 60% in size. Note: potency is the fitted concentration of half-maximal effect. The settings on record: P. falciparum in erythrocytes, SYBR Green DNA, 72 h; series mostly up to 28.7 µM. In a few lines:
as §1

The next assay deals with CP192. Described as above. The note with it: P. falciparum in erythrocytes, SYBR Green DNA, 72 h; series mostly up to 28.7 µM. In a few lines:
as §1

The subject of the next assay is CP194. The assay is described as above. The settings on record: P. falciparum in erythrocytes, SYBR Green DNA, 72 h; series mostly up to 28.7 µM. In a few lines:
as §1

A further assay concerns CP201. Described as above. The settings on record: P. falciparum in erythrocytes, SYBR Green DNA, 72 h; series mostly up to 28.7 µM. The method, boiled down:
as §1

In the next assay the test system is CP203. The description is as above. The settings on record: P. falciparum in erythrocytes, SYBR Green DNA, 72 h; series mostly up to 28.7 µM. In a few lines:
as §1

The next assay deals with CP305. The assay is described as above. The settings on record: P. falciparum in erythrocytes, SYBR Green DNA, 72 h; series mostly up to 28.7 µM. The method, boiled down: as §1
In another assay the test system is GB4. The assay is described as above. The settings on record: P. falciparum in erythrocytes, SYBR Green DNA, 72 h; series mostly up to 28.7 µM. The method, boiled down:
as §1

Sequence of 3',5'-cyclic-AMP phosphodiesterase 4B (Homo sapiens) (Q07343 whole entry, looked up): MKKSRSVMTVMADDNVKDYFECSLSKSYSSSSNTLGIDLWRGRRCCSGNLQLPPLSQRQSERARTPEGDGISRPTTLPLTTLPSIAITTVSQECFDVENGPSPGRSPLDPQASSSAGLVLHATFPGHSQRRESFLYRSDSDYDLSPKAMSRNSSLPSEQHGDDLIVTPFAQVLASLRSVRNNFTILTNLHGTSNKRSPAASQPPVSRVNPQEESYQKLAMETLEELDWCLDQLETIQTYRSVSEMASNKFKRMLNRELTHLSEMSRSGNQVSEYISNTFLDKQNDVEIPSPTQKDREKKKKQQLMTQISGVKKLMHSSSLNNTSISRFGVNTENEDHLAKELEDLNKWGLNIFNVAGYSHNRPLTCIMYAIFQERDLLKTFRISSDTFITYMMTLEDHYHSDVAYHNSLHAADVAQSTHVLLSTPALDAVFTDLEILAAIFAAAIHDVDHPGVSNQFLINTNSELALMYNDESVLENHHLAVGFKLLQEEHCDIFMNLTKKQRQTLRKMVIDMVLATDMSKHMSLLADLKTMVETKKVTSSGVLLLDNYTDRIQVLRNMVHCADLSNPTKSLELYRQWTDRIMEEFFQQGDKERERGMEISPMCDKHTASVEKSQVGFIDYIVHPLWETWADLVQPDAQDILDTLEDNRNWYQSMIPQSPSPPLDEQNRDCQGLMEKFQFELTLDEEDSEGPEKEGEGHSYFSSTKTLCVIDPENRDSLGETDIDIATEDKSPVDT

Regarding `O=C1C=C2C=CC3C[C@@]2(O1)C1CCCCN31` (stereo partly specified), the Potency was 0.51 µM (active) in assay [1]; 8.91 µM (active) in the assay with 7G8; 12.6 µM (active) in the assay on C2A; 5.01 µM (active) in the assay with CP237; 13.5 µM (active) in the assay with CP262; 10.7 µM (active) in the assay on CP266. Besides, the Potency with CP286 was 11.2 µM (active); with CP315, 16.9 µM (active); in the assay on DIV17, 15.1 µM (active); in the assay with Dd2, 11.2 µM (active). For the same compound, the Potency result in the assay with DIV14 is “inactive”.
Consider `C[N+]1(C)CCO[C@](O)(c2ccc(-c3ccc([C@]4(O)C[N+](C)(C)CCO4)cc3)cc2)C1`, for which the result in [2] was inactive. In assay [3], the Potency result was “inactive”.
As to `CNC(C)[C@@H](O)c1ccccc1` (stereo partly specified), the Potency result (in [1]; in the assay on C2A; in the assay on CP185; in the assay on CP192; in the assay on CP194; in the assay with CP201) was “inactive” in each case. Further, the Potency result in the assay on CP203, with CP237, in the assay on CP262, in the assay on CP266, with CP286 and in the assay with CP305 was “inactive” each time. Besides, the Potency result in the assay on CP315, with DIV14, in the assay on DIV17, with Dd2 and with GB4 was “inactive” each time.
Turning to `C=CC1CN2CCC1CC2C(OC(=O)OCC)c1ccnc2ccc(OC)cc12` (stereo unspecified), the Potency result in assay [1] was “inactive”. For the same compound, the Potency with 7G8 was 2.51 µM (active); in the assay with CP185, 8.91 µM (active); in the assay on CP192 it was 6.75 µM (active); in the assay on CP194, 6.01 µM (active); in the assay on CP203 it was 8.49 µM (active); with CP237, 7.08 µM (active). The Potency in the assay on CP262 was 6.01 µM (active); in the assay with CP286, 5.01 µM (active); in the assay on CP305, 9.53 µM (active); in the assay on DIV14, 6.01 µM (active); in the assay on DIV17 it was 13.5 µM (active); in the assay on Dd2, 5.01 µM (active). Also, in the assay with GB4, the Potency is 4.78 µM (active).
As to `C[C@@]12CC[C@H]3[C@@H](CC[C@]4(O)C[C@H](O)CC[C@@]34C=O)[C@]1(O)CC[C@@H]2C1=CC(=O)OC1`, the call in assay [2] was inactive.
As to `C[C@H]1CC[C@@]2(NC1)O[C@@H]1C[C@H]3[C@@H]4CC=C5C[C@@H](O)CC[C@]5(C)[C@@H]4CC[C@]3(C)[C@@H]1[C@@H]2C`, the compound was called inactive in [2]. In assay [3], the Potency result is “inactive”.
`CNc1ccc(C(=O)CC(O)CCC(C)C2OC(=O)CC(O)CC(=O)CC(O)CC(O)CC(O)CC(O)CC3(O)CC(O)C(C(=O)OC)C(CC(O[C@@H]4OC(C)C(O)C(N)C4O)/C=C/C=C/C=C/C=C/C=C/C=C/C=C/C2C)O3)cc1` (stereo partly specified): the Potency result with 7G8, in the assay with C2A, in the assay on CP185, in the assay on CP192, in the assay with CP194 and in the assay on CP201 was “inactive” in each case. Also, the Potency result in the assay with CP203, with CP237, in the assay with CP262, with CP266, with CP286 and in the assay on CP305 was “inactive” throughout. Also, the Potency entry in the assay with CP315, with DIV14, in the assay on DIV17, in the assay on Dd2 and in the assay with GB4 was “inactive” in each case.
For the compound `COc1cc(N)c(Cl)cc1C(=O)N[C@@H]1CN2CCC1CC2`, the Potency entry (in [3]; in assay [1]; with 7G8; in the assay on C2A; in the assay on CP185; in the assay on CP192) was “inactive” each time. Also, the Potency result with CP194, with CP201, with CP203, with CP237, in the assay with CP262 and with CP266 was “inactive” throughout. Further, the Potency result with CP286, with CP305, in the assay on CP315, with DIV14, in the assay with DIV17 and in the assay on Dd2 was “inactive” each time. Moreover, the Potency result in the assay with GB4 was “inactive”.
For the compound `C[C@@]12CC[C@H](O)C[C@@H]1CC[C@H]1[C@@H]2C[C@@H](O)[C@]2(C)[C@@H](C3=CC(=O)OC3)CC[C@]12O`, the call in assay [2] was inactive.
For `c1cncc([C@H]2CCCCN2)c1`, in [3], the Potency result was “inactive”.
`C[C@@H]1O[C@H](O[C@@H]2C=C3CC[C@H]4[C@@H](CC[C@]5(C)[C@@H](c6ccc(=O)oc6)CC[C@]45O)[C@@]3(C)CC2)[C@@H](O)[C@H](O)[C@@H]1O`: the Potency result in the assay on 7G8, with C2A, in the assay on CP185, in the assay with CP192, in the assay on CP194 and in the assay on CP201 was “inactive” in each case. Besides, the Potency entry with CP203, in the assay with CP237, in the assay on CP266, in the assay with CP286, in the assay on CP305 and in the assay on CP315 was “inactive” each time. For the same compound, the Potency entry with DIV14, in the assay with DIV17, in the assay on Dd2 and with GB4 was “inactive” in each case.

The values above are taken from PubChem BioAssay (NCATS).
